ALOX12 inh = Primary qHTS assay for inhibitors of human arachidonate 12S-lipoxygenase (ALOX12): Round 2; actives 1.1% (n = 580,000); Polyunsaturated fatty acid lipoxygenase ALOX12 (Homo sapiens), P18054; purified 12hLO, xylenol orange hydroperoxide absorbance; Potency, µM (series often up to 108 µM), inactives show at the highest dose activity change, negative = inhibition, actives largely listed as inhibitors; AID 1671190, 2021; also: potency is read from the fitted curve at half-maximal effect; % is scaled to controls: 0 for no effect and ±100 for the full control effect
Target sequence (P18054 whole entry, looked up): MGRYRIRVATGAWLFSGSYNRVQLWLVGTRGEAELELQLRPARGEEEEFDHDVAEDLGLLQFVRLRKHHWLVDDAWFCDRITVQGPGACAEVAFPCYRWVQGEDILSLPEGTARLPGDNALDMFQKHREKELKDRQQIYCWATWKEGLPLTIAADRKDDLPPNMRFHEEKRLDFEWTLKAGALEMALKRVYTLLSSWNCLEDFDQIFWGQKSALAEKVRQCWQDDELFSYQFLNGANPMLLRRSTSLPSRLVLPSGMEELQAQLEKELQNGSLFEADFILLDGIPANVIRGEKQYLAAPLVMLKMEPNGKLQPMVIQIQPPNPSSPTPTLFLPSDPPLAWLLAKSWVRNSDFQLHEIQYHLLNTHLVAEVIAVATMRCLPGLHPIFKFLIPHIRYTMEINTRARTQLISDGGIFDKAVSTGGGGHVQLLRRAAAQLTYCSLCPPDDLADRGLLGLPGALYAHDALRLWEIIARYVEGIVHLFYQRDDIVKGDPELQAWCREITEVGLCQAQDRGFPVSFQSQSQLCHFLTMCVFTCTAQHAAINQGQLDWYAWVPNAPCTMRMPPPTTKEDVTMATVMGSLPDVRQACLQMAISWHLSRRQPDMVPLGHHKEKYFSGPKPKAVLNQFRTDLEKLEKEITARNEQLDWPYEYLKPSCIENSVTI
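Purified human 12hLO at 150 nM in 25 mM Hepes, 0.01% Triton X-100, pH 7.0, preincubated 15 min at room temperature with compound. Reaction started with 40 uM arachidonic acid, 30 min at room temperature. Hydroperoxide measured by Fe-xylenol orange, 573/405 nm absorbance ratio.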
A549 viability = Nrf2 qHTS screen for inhibitors: counterscreen for cytotoxicity | A549 ARE-Fluc cells, CellTiter-Fluor viability, 18-24 h | Potency, µM (titrated, usually from 46 µM), without a hit: at the top dose activity change, negative = cytotoxicity, hits mostly inhibitors | actives 0.16% (n = 390,000) | AID 504648, 2011; also: potency is read from the fitted curve at half-maximal effect; % is scaled to controls: 0 for no effect and ±100 for the full control effect
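Cytotoxicity counterscreen: CellTiter-Fluor fluorescence was measured in A549 ARE_Fluc cells after 18-24 h of compound exposure in a concentration series. The subsequent BugLite luminescent read reports ARE-luciferase activity.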
LDHA inh = qHTS assay for inhibitors of human lactate dehydrogenase | purified LDHA, NADH/diaphorase-resazurin fluorescence; stronger effect = lower value | activity change, % (values are at about 110 or 230 µM) | actives 0.15% (n = 480,000); in the data active = activity change below about -30%; inconclusive = mostly about -25% to -30%;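 also: plate controls were DMSO wells for no effect and wells without enzyme for full effect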
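Human LDH5 (2 nM) was incubated with 0.06 mM NADH and 0.2 mM pyruvate for 5 min at room temperature in Tris pH 7.4. Remaining NADH was coupled through diaphorase/resazurin, and resorufin fluorescence was read at 0 and 20 min.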
Nrf2 inh = Nrf2 qHTS screen for inhibitors | Potency, µM (top dose mostly 46 µM), inactives show at the top dose activity change, negative = inhibition, most hits filed as inhibitors | AID 504444, 2011 | actives 2.1% (n = 360,000) | A549 ARE-Fluc reporter, luciferase luminescence, 18-24 h; also: potency is read from the fitted curve at half-maximal effect; % is scaled to controls: 0 for no effect and ±100 for the full control effect; nearly all actives have a fitted effect of over 60% in size
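Nrf2 function is reported as luminescence of an ARE-controlled luciferase in A549 cells. Compounds were tested at several concentrations, and a CellTiter-Fluor read on the same wells flagged cytotoxicity.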
Nrf2 activator = qHTS of Nrf2 Activators. actives 0.31% (n = 410,000). Potency, µM (doses to about 46.1 µM), inactives show top-dose activation, usual class: activators. AREc32 ARE-luciferase reporter (MCF7-derived line), luminescence, 24 h; also: potency is read from the fitted curve at half-maximal effect; % of control where 0% means no effect; nearly all actives have a fitted effect of over 65% in size
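Cells of the AREc32 ARE-luciferase line are plated in OPTI-MEM containing 5% FBS and left overnight at 37 deg C. Compounds are pinned in, incubation continues 24 hr, and firefly luciferase signal is then measured.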
IDH1 R132H inh = qHTS for Inhibitors of mutant isocitrate dehydrogenase 1 (IDH1): qHTS. Isocitrate dehydrogenase [NADP] cytoplasmic (Homo sapiens), O75874. IDH1-R132H enzyme, NADPH consumption, diaphorase/resazurin fluorescence. Potency, µM (titrated, usually from 76.6 µM), for inactives: top-dose activity change, negative = inhibition, most hits filed as inhibitors. actives 0.093% (n = 390,000). AID 602179, 2012; also: potency is read from the fitted curve at half-maximal effect; % is scaled to controls: 0 for no effect and ±100 for the full control effect; nearly all actives have a fitted effect of over 65% in size
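IDH1-R132H (0.5 ug/mL dispensed) in pH 7.5 Tris buffer was preincubated 30 min with compound, then given a substrate mix of 0.016 mM NADPH and 2 mM alpha-KG for 80 min at room temperature; remaining NADPH was read by diaphorase/resazurin fluorescence.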
* = called active by the depositor; i = inactive; ? = inconclusive; . = no result given; ! = not confirmed by another sample; [ ] = dose if it differs, or a comment. Hits are enriched below; roughly 2.7% of the tested compounds scored in any of these assays. Unless noted, calls follow the shape of the dose curve; as a rule, active = well fitted curve in the direction sought with a large enough effect; inconclusive = small, poorly fitted or top-dose-only effect, or another doubt; inactive = no such curve, though single readings can be large; an effect the other way counts as inactive or inconclusive.

SMILES | ALOX12 inh | A549 viability | LDHA inh | Nrf2 inh | Nrf2 activator | IDH1 R132H inh
COc1ccc(Cl)cc1NC(=S)NC(=O)c1ccco1 | -10% | 2% | 1 | 17% | 10µM* | -1%
CCOC(=O)c1ccc(NC(=S)N2CCSC2c2ccc(Cl)cc2)cc1 (stereo not drawn) | -17% | ? | -9 | 21µM* | 3% | -4%
O=C(O)CCCCCCCCCc1cccs1 | 11% | . | 2 | . | . | .
COc1cc(N=Nc2ccc(Br)cc2)cc(C=O)c1O | 3.2µM* | . | 7 | . | 8% | 0%
Cc1ccc(C)c(S(=O)(=O)Nc2ccc3nc(C)sc3c2)c1 | 69% | . | 17 | . | . | .
CC(C)c1ccc(C2CC(c3ccc(Br)cc3)=NN2C(N)=S)cc1 (stereo not drawn) | 45µM* | ? | -4 | ? | 6% | 2%
CCC1(C)Cc2c(sc3nc(SCC(=O)c4ccccc4)nc(N)c23)CO1 (stereo not drawn) | 5% | . | 3 | . | . | .
COCCn1cnnc1SCc1csc(-c2cc(Br)ccc2OC)n1 | 16µM* | . | 7 | . | . | .
CS(=O)(=O)N1CCC(Oc2cccc(C(=O)NCCCC3CCCC3)c2)CC1 | . | -12% | 1 | 26µM* | 0% | -3%
COc1ccc(-c2nc3cc(NC(=O)c4ccccc4Cl)ccc3o2)cc1 | 11% | . | -5 | . | . | .
Cc1ccc(NC(=O)CSCC(=O)OC(C)C(=O)Nc2ccc(S(N)(=O)=O)cc2)c(C)c1 (stereo not drawn) | ? | 4% | -44* | 2% | 0% | -9%
COC(=O)c1ccc(-c2ccc([C@H]3[C@H]4C=CC[C@@H](C)[C@@H]4C(=O)N3Cc3ccccc3)c(F)c2)cc1 | ? | -11% | 0 | 23µM* | 4% | 4%
CCc1ccc(NC(=O)C2=CC(c3cccs3)=NS(=O)(=O)N2C)cc1 | 28% | -16% | -1 | 16µM*! | -1% | 8%
COC(=O)C1=C(C)NC(=O)NC1c1ccc(-c2ccc(Cl)cc2)o1 (stereo not drawn) | -25% | -2% | -16 | ? | 0% | -16%
O=C(Oc1c(CN2CCOCC2)cc(Cl)c2cccnc12)c1ccc(F)cc1 | 10% | . | 37 | 23µM* | 2% | 12%
Cc1cc(C)n(-c2ccc(C(=O)Nc3ccc(S(=O)(=O)N(C)C)cc3)cc2)n1 | 4% | -23% | -2 | ? | 0% | 6%
Cc1ccc(-c2cc(C(=O)N3CCN(C(=O)C4CC4)CC3)c3ccccc3n2)o1 | 22µM* | . | -1 | . | . | .
CCCc1ccc(C(=O)Cn2nnc(-c3ccccc3Br)n2)cc1 | 23% | . | 1 | . | . | .
CCOC(=O)c1c(C)oc2nc(C)nc(N(C)Cc3ccccc3)c12 | -4% | 7% | 3 | 13µM* | 8% | 7%
Oc1c(Br)cc(Br)cc1C=NCc1ccccc1 | ? | 0% | 2 | -6% | 0%[9.22 µM] | -5%
NC(=O)c1cc2c3ccccc3ccn2c1-c1ccccc1 | ? | -10% | 5 | 12% | 10µM* | -4%
CCCc1ccc(C(=O)NC2CCSC2=O)cc1 (stereo not drawn) | -33% | . | 16 | . | . | .
Cc1ccc(Cl)cc1N1CCN(C(=O)CSc2cc(=O)n(C)c3ccccc23)CC1 | -25% | -10% | -12 | 16µM* | 3% | 11%
Cc1cccnc1CNC[C@H]1O[C@@H]2C[C@@H](CC(=O)N3CCOCC3)O[C@@H]2[C@@H]1O | 78%[176 µM] | . | . | . | . | .
COc1ccccc1/C=C/C=C1\Oc2cc(OS(=O)(=O)c3ccccc3)ccc2C1=O | ? | . | 19 | . | . | .
SMILES | ALOX12 inh | A549 viability | LDHA inh | Nrf2 inh | Nrf2 activator | IDH1 R132H inh
CC1CCN(c2ccccc2NC(=S)NC(=O)C(C)(C)C)CC1 | 40µM* | 2% | -3 | 5% | 5% | -3%
Cc1ccc(-n2c(=O)c3cccnc3n2CC(=O)Nc2ccc(Cl)cc2)cc1 | ? | . | 2 | . | . | .
CCc1ccc2[nH]c(C)c(CC(=O)NC(C)c3ccccc3)c2c1 (stereo not drawn) | -9% | . | 2 | . | . | .
O=C(Nc1cc2nn(-c3ccccc3)nc2cc1Cl)c1ccco1 | 0% | 1% | 1 | . | 1µM* | 12%
O=C(/C=C/c1ccc(Cl)cc1Cl)Nc1cccc(S(=O)(=O)NC2=NCCC2)c1 | 0% | -7% | 2 | ? | 16% | -2%
CN(Cc1ccc(Cl)c(Cl)c1)C(=O)C1=CC=CN2CCS(=O)(=O)N=C12 | ? | -4% | -3 | 8.2µM* | 0% | 11%
CN(C(=O)c1ccc(Oc2ccc([N+](=O)[O-])cc2)cc1)C1CCCCC1 | 4% | -8% | 1 | 26µM* | 6% | 5%
COc1ccccc1-c1nnc(NC(=O)c2ccc(S(=O)(=O)N(C)Cc3ccccc3)cc2)o1 | . | -18% | -1 | 5.8µM* | -1% | -2%
O=C(Nc1cccc(Cl)c1)c1ccc2c(Cl)c3c(nc2c1)CCCC3 | 10% | . | ? | . | . | .
CC(C)CC(=O)NC(NC(=S)Nc1cccc2cccnc12)C(Cl)(Cl)Cl (stereo not drawn) | 398% | -21% | -1 | 21µM* | 7% | 2%
CCc1nc(Nc2ccccn2)sc1C | ? | . | -24 | . | . | .
O=C(NCc1ccco1)c1cnc2sccn2c1=O | 13% | -4% | -8 | -1% | 21% | 1%
CC(C)c1ccc(NC(=O)CCn2c(=O)c3cccn3c3ccccc32)cc1 | 0% | -12% | -4 | 10µM* | 4% | -11%
O=c1[nH]c2ccc(-c3csc(NC4CC4)n3)cc2[nH]1 | 18µM* | . | 13 | . | . | .
O=[N+]([O-])c1cc2ccccc2c(O)c1O | ? | . | 22 | . | 12% | 22%
COc1cccc(NC(=O)c2sc(NC(=O)c3ccncc3)nc2C)c1 | 0% | 0% | -3 | 12µM* | 0% | 2%

Screening results as filed in PubChem.
